Measured values as given in PubChem BioAssay AID1903 (Southern Research Specialized Biocontainment Screening …, 2009).
The campaign covered roughly 310,000 compounds. About 1,200 (0.39%) were called active. The rule behind the calls is not given here. Only a sample is shown. Potency and affinity values are given separately.

The molecules below were run against Large T antigen (Simian virus 40) (UniProt P03070) (assay: SV40 large T antigen inhibitors, biochemical (AID 1903)). Conditions: SV40 large T antigen ATPase/helicase inhibition assay; at 20 µM; active compounds read high.
Chain of Large T antigen (Simian virus 40) (P03070 whole entry, looked up): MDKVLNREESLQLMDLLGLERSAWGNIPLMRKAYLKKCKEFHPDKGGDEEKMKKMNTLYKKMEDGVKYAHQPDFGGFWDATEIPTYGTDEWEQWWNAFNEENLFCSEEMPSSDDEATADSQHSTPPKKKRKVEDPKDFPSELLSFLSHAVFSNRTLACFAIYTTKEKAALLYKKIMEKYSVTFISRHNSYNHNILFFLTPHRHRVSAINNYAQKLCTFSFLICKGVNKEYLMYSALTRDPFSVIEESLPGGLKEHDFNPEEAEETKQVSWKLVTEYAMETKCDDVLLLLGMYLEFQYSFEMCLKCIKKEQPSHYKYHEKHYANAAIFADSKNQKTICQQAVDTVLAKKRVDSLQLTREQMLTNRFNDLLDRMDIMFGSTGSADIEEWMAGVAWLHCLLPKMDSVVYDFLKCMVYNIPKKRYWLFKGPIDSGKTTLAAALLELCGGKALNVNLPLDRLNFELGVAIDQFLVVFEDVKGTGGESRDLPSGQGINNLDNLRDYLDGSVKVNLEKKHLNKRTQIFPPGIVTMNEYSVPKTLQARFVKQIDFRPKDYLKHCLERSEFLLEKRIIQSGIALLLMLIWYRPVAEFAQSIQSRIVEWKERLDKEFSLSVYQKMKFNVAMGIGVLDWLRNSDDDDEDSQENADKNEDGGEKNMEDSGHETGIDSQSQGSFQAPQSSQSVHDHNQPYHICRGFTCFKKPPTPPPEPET

inhibition, inactive:
CCc1nc2oc3ccccc3c(=O)c2c(=O)n1Cc1ccccc1 2.01%
Cn1ccnc1SCC(=O)c1cccc(Br)c1 23.2%
Cc1cc(C)c(NC(=O)COC(=O)CSc2ccc(Br)cc2C)c(C)c1 -2.91%
O=C(O)c1ccc(O)c(O)c1 8.73%
CC(=O)c1ccc(O)c(CO)c1 8.31%
O=C(CSc1nnc(Cn2c(=O)sc3ccccc32)n1-c1ccccc1)N1CCCCCC1 2.86%
COCCCNCCOCCOc1ccc(C)cc1[N+](=O)[O-] 0.35%
Cc1cccc(NC(=S)NNc2cccc(Cl)c2)c1 23.5%
CCOc1ccc(C(=O)c2ccc(OCC)c(N)c2)cc1N 3.54%
CCOc1ccc(S(=O)(=O)N(CC)CC)cc1N -1.97%
Cc1ccc(NC(=O)CN2CCC(C(=O)c3ccc(F)cc3)CC2)cc1 11.8%
COc1ccc(C(=O)C2CCN(CC(=O)Nc3ccc(C)cc3)CC2)cc1 -0.7%
CC(=O)c1ccc(NC(=O)CN2CCC(C(=O)c3ccc(F)cc3)CC2)cc1 25.6%
O=C(CN1CCN(C2CCCCC2)CC1)Nc1ccc(Br)cc1 3.84%
CN(C)c1ccc(NC(=O)CN2CCC(NC(=O)C3CCCCC3)CC2)cc1 28.2%
O=C(CN1CCC(C(=O)c2ccc(F)cc2)CC1)Nc1ccc(F)cc1 3.44%
COc1cccc(-c2ccc(NC(=O)C3CCCN(Cc4cnc(C)n4C)C3)cc2)c1 (stereo unspecified) 12.9%
Nc1nc(-c2ccccc2)c(-c2ccc([N+](=O)[O-])cc2)s1 2.8%
Nc1nc(-c2ccccc2)c(-c2ccccc2)s1 22%
O=C(Nc1cccc(S(=O)(=O)N2CCCC2)c1)c1cccnc1 8.88%
CCn1c(C)nc2cc(C(=O)NNC(=S)NC(=O)c3ccccc3)ccc21 22.4%
COc1ccc(C(=O)Nc2ccc(NC(=O)C3CC3)cn2)cc1 10.7%
N#C/C(=C\c1ccc(Sc2nc3ccccc3[nH]2)o1)c1ccccc1 13%
CC(C)N1C(=O)S/C(=C/c2ccc(Sc3nc4ccccc4[nH]3)o2)C1=O 7.29%
N#C/C(=C/c1ccc(Sc2nc3ccccc3[nH]2)o1)c1cccc(Br)c1 -8.47%
C=CCN1C(=O)S/C(=C/c2ccc(Sc3nc4ccccc4[nH]3)o2)C1=O 6.66%
N#C/C(=C/c1ccc(Sc2nc3ccccc3[nH]2)o1)c1cccc(F)c1 0.21%
CCN1C(=O)S/C(=C/c2ccc(Sc3nc4ccccc4[nH]3)o2)C1=O 10.6%
O=C(NCc1ccco1)/C(=C/c1ccc(F)cc1)NC(=O)c1ccccc1 5.2%
O=C(O)CC1(CC(=O)Nc2ccc3ccccc3n2)CCCCC1 10.8%
Cc1cccc(N=C2N=C(N)c3ccccc32)c1 0.797%
COc1ccc(-c2nc3ccccn3c2NC2CCCCC2)cc1SC1CCCCC1 9.08%
COc1ccc(-c2cn(Cc3ccc(C)cc3)nn2)cc1 5.41%
COCCOC(=O)C1=C(C)NC(=O)NC1c1cn(-c2ccccc2)nc1-c1cccs1 (stereo unspecified) 8.59%
Cc1cccc(Oc2ccccc2N)c1 -2.44%
CC(=O)Nc1ccc(NC(=O)Oc2ccccc2)cc1 16.2%
O=C(Nc1ccc(N2CCN(c3ccc(O)cc3)CC2)cc1)Oc1ccccc1 16.3%
O=C(CC1C(=O)NCCN1CC(c1ccccc1)c1ccccc1)NC1CC1 (stereo unspecified) 3.88%
OCC1(CCCc2ccccc2)CCN(C2CCC2)CC1 4.13%
O=C(COC(=O)C1=COCCO1)NCc1ccc(F)cc1 17.7%
Cc1ccccc1OCCC(=O)Nc1ccc(F)c(Cl)c1 7.2%
Cc1cc(=O)[nH]c2cc(O)ccc12 12.9%
CCCCCCCCC1=NCCc2c1[nH]c1ccccc21 7.25%
COc1cccc(C=Nc2ccccc2C(=O)Nc2ccccc2)c1O 1.08%
Nc1cc(-c2ccc(Cl)cc2)nn1S(=O)(=O)c1ccccc1 0.87%
COc1ccc(/C=C(\C#N)C(=O)NCc2ccccc2)cc1O 8.17%
COc1cc(/C=C(\C#N)C(=O)Nc2cccc3ncccc23)ccc1O 3.35%
N#C/C(=C/c1ccc(N2CCCCC2)o1)C(=O)Nc1ccc(Cl)cc1 22.3%
CCc1ccc(NC(=O)/C(C#N)=C\c2ccc(OC)c(C(=O)O)c2)cc1 1.43%
N#C/C(=C/c1ccc(N2CCOCC2)o1)C(=O)Nc1ccccc1 8.94%
N#C/C(=C\c1ccc(O)c(Br)c1)C(=O)NCc1ccccc1 12.1%
COc1ccc(/C=C(/C#N)C(=O)Nc2ccccc2C)cc1C(=O)O 9.24%
COc1ccc(/C=C(\C#N)C(=O)Nc2cccc3ncccc23)cc1OC 6.66%
CCOP(=O)(O)c1ccccc1OCCOCCOc1ccccc1P(=O)(O)OCC -4.92%
COc1ccc(Cl)cc1Nc1nc(-c2sc(NC(=O)c3ccccc3)nc2C)cs1 2.67%
CCOC(=O)Cn1c(=NC(=O)C(C)C)sc2c(C)cc(C)cc21 14%
CCCc1nnc(NC(=O)CCC(=O)N2CCCCC2CC)s1 (stereo unspecified) 6.09%
N#C/C(=C\c1ccc(O)c(O)c1)C(=O)NCCCc1ccccc1 37.7%
COc1cc(/C=C(\C#N)C(=O)NCCc2ccccc2)cc(OC)c1O 23.4%
CC(NC(=O)/C(C#N)=C/c1ccc(C(=O)O)cc1)c1ccccc1 (stereo unspecified) 2.43%
CN1C(=O)S/C(=C\c2ccccc2OCc2ccc(C(=O)O)cc2)C1=O 10.5%
O=C1NC(=S)N/C1=C\c1ccccc1OCc1ccc(C(=O)O)cc1 11.5%
COc1cc(/C=C(\C#N)C(=O)N2CCc3ccccc32)ccc1O 57%
O=C(C(=O)N1CCCc2ccccc21)N1CCCc2ccccc21 -4.81%
COc1ccc(/C=C(\C#N)C(=O)NC(C)c2ccccc2)cc1O (stereo unspecified) 4.31%
Cc1nnc(NC(=O)CSc2n[nH]c(-c3ccccc3)n2)s1 -0.77%
O=C(CC(C(=O)N1CCc2ccccc21)n1ccnc1)NCC1CCCO1 (stereo unspecified) 2.93%
COc1ccccc1N(C)S(=O)(=O)c1ccc(C(=O)OCC(=O)NCC(F)(F)F)cc1 21.8%
COc1ccc(OCCCC(=O)OCC(=O)NNC(=O)c2ccc([N+](=O)[O-])cc2)cc1 11.8%
COc1ccc2c(=O)c(N3C(=O)c4ccccc4C3=O)c(C)oc2c1 0.21%
COc1ccc(C)cc1NC(=O)Nc1ccc2c(c1)CCC2 -11.4%
N#C/C(=C/c1ccc(O)c([N+](=O)[O-])c1)C(=O)Nc1ccccc1 6.93%
N#C/C(=C/c1ccc(C(=O)O)cc1)C(=O)Nc1ccccc1 2.52%
COC(=O)c1ccc(COc2ccccc2/C=C(\C#N)C(=O)Nc2ccc(C)cc2)cc1 3.16%
COc1cc(/C=C(/C#N)C(=O)Nc2ccccc2)c(Br)cc1OCc1ccc(C(=O)O)cc1 12.2%
CCOC(=O)Cc1csc(NC(=O)CCCN2C(=O)c3ccccc3C2=O)n1 1.05%
Cc1[nH]c2ccccc2c1C(Nc1nccs1)c1ccncc1 (stereo unspecified) 0.2%
CCOc1ccc(NC(=O)CCn2c(=O)[nH]c3ccsc3c2=O)cc1 9.67%
Cc1ccc(S(=O)(=O)N(C)C)cc1NC(=O)CSc1nc2ccccc2c(=O)n1CC1CCCO1 (stereo unspecified) 23.7%
O=C(Nc1ncccn1)C1=C(O)c2ccccc2S(=O)(=O)N1Cc1ccccc1 2.54%
Cc1cc(Cl)c(S(=O)(=O)NC2CCCCC2)cc1OCC(=O)Nc1nncs1 1.03%
Cc1ccccc1NC(=O)CCNS(=O)(=O)c1ccc2c(c1)CCC(=O)N2 5.35%
Cc1ccc(NC(=O)CCNS(=O)(=O)c2ccc3c(c2)CCC(=O)N3)c(Br)c1 3.77%
CC(C)(C)n1nc2c(c1NC(=O)Cc1cccc3ccccc13)CS(=O)(=O)C2 2.22%
Brc1cccc(Cn2c(-c3cncs3)nc3ccccc32)c1 12%
CC(=O)c1cccc(NC(=O)COC(=O)COc2ccccc2C)c1 2.51%
COc1cc2ccc(=O)oc2cc1O 2.12%
CC(C)c1cc2cc3ccc(=O)oc3cc2o1 4.47%
O=C1CCCc2[nH]nc(-c3cccnc3)c21 12%
Cc1c(C)c2cc(Cl)c(O)c(CN(C)C)c2oc1=O 6.8%
Cc1c(Br)c(=O)oc2c(Br)c(O)ccc12 23.7%
C/C(=N\N=C\c1ccccc1F)c1nnn(-c2nonc2N)c1C -1.72%
O=C(NCc1ccc(Cl)cc1)c1cnn2ccccc12 3.57%
O=C(O)C1CCCCC1C(=O)Nc1ccccc1Nc1ccccc1 (stereo unspecified) 20.9%
CC(=O)Nc1ccc(Nc2ccccc2)cc1 23.7%
O=C(Nc1ccccc1)N1CCOCC1 12.8%
O=C(Nc1ccc(Nc2ccccc2)cc1)c1ccccc1 16.9%
CCC(=O)Nc1ccc(Nc2ccccc2)cc1 33.2%
O=C(Nc1ccccc1)Nc1ccc(Nc2ccccc2)cc1 25.8%
O=C(Nc1ccc(F)cc1)N1CCOCC1 0.68%
O=C(O)C1CCCCC1C(=O)Nc1ccc(-c2ccccc2)cc1 (stereo unspecified) -3.79%
